eIF4H FP inh: inhibitors of RNA binding by human eIF4H | inhibition, % at 35 µM | eIF4H fluorescence polarization binding assay | 0.94% of 290,000 active | Q15056;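 note: calls also rest on retests at 20 µM and on dose response follow-up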
PERK inh: human PERK inhibition, primary cell-based screen | AID 1416 | 0.17% of 220,000 active | inhibition, % at 5.6 µM | CHO PERK-DD fusion, SEAP luminescence translation reporter | Q9NZJ5;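 active = inhibition above the mean inhibition of all tested compounds plus 3 SD, set separately per screening campaign, cut at about 2.9% in these data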;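 note: PERK kinase domain activated by AP20187 dimerizer at 100 nM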
GRK2 inh: human GRK2 inhibition via aptamer displacement; 0.59% of 330,000 active; AID 488847; P25098; bead flow cytometry, FAM-aptamer displacement from GRK2; inhibition of aptamer binding, % at 10 µM;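 active = inhibition of aptamer binding above 40%, roughly 3 SD of noise, on plates passing a quality check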;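 note: median bead fluorescence of bound FAM aptamer so fluorescent compounds give negative values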
PABP FP inh: blocks human PABP binding to poly(A) RNA. inhibition, % at 35 µM. 1% of 290,000 active. P11940. fluorescence polarization;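 note: calls also rest on retests at 20 µM and on dose response follow-up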
MLLE-PAM2 inh: inhibitors of microRNA-mediated deadenylation, human PABP1 MLLE binding; inhibition, % at 20 µM; 0.36% of 360,000 active; P11940; GST-MLLE / FITC-PAM2 fluorescence polarization; in the data active = inhibition above about 35%, passing the limit was not always enough
GRK2 inh confirm: confirmation of human GRK2 inhibitors displacing RNA aptamer. bead-bound GRK2, FAM-aptamer displacement, flow cytometry. aptamer displacement, % at 10 µM. 4% of 2,000 active. AID 504451. shares compounds with GRK2 inh;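 active = aptamer displacement above 40%, near three times the noise of non-fluorescent compounds, on plates passing quality checks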;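 note: negative values mostly reflect intrinsic compound fluorescence rather than true enhancement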
Aptamer quench SP: aptamer fluorescence quenching in GRK2 counter-screen; shares compounds with GRK2 inh; Carboxyfluorescein RNA aptamer on beads, flow cytometry quenching; hits give low values; fluorescence response (% of DMSO), % at 10 µM; 2,000 tested, under 10 active;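 active = compounds that quench the bead-bound fluorescent RNA probe, cutting fluorescence to under half of the solvent control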;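 note: counterscreen run without GRK2 so only probe quenching by compound is measured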
GRK2 confirm 2: human GRK2 inhibition confirmation, cherry pick 2; 360 tested, under 10 active; shares compounds with GRK2 inh; bead-bound GRK2, FAM-aptamer displacement, flow cytometry; inhibition of aptamer binding, % at 10 µM;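 active = inhibition of aptamer binding above 40%, about triple the noise seen with nonglowing compounds, on plates passing quality control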;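 note: negative values mostly come from compounds that fluoresce themselves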
FAM quench SP: counter-screen for GRK2 binding hits: quenchers of fluorescent RNA aptamer. shares compounds with GRK2 inh. carboxyfluorescein RNA aptamer beads, flow cytometry quenching; hits give low values. fluorescence response vs DMSO, % at 10 µM. 360 tested, under 10 active;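 active = response vs DMSO under 50%, meaning signal dropped by over half, treated as fluorescence quencher; inconclusive = no clear call, values can overlap the other calls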;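 note: labelled aptamer on streptavidin beads without GRK2 as a quench counter-screen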
Large screens that a line does not name were inactive (follow-up assays come after a bar, where shown). Only some compounds are listed: those with a hit (about 1.9% of all), similar ones and a draw of the others. Unless noted, the rule behind the calls is not given here.

Cc1cc(NC(=O)CCl)no1	none
CCCCC1C(=O)NC(=S)N(C)C1=O (centres undefined)	none (no result: eIF4H FP inh, PERK inh, GRK2 inh, PABP FP inh)
O=c1c2ccccc2nc(/C=C/c2ccccc2O)n1-c1ccccc1O	eIF4H FP inh inconclusive, PABP FP inh inconclusive (no result: PERK inh)
O=C1CC(=O)N(c2cccc(Cl)c2)C(=O)N1	eIF4H FP inh inconclusive, PABP FP inh inconclusive
Cc1ccc2c(C)cccc2c1	none (no result: eIF4H FP inh, PERK inh, GRK2 inh, PABP FP inh)
Cn1cc(NC(=O)CCl)cn1	eIF4H FP inh 1.5
O=c1c2ccccc2nc(/C=C\c2ccccc2[N+](=O)[O-])n1-c1ccccc1O	GRK2 inh 45 | GRK2 inh confirm inactive | Aptamer quench SP inactive
COc1ccc(CN2CCNCC2)c(OC)c1OC	none (no result: PERK inh) | GRK2 inh confirm inactive | Aptamer quench SP inactive
CC(C)CNc1c2c(nc3ccccc13)CCC2	none (no result: PERK inh) | GRK2 confirm 2 inactive | FAM quench SP inactive
Cc1cc(/C=C2\C(=O)NC(=O)N(c3ccc(F)cc3)C2=O)c(C)n1-c1ccc(C(=O)O)cc1	PABP FP inh 51
CC(C)(C)N1C(=O)NC(=O)/C(=C\c2ccc3c(c2)CCN3CCCCl)C1=O	PABP FP inh 25
COC(=O)C1=C(c2ccc(Cl)c(C(F)(F)F)c2)C[C@@H]2CC[C@H]1N2C(=O)NC1CCCCC1	none (no result: eIF4H FP inh, PERK inh, PABP FP inh)
Cc1cccc(N2C(=O)CC(=O)NC2=O)c1	eIF4H FP inh 69
C=CCn1c(O)c(C(CC)=Nc2ccc(C(=O)O)cc2)c(=O)[nH]c1=O	none
CSc1ncc(/C=C2/C(=O)NC(=O)N(c3ccc(C(C)C)cc3)C2=O)cn1	none
Cc1ccc(N2C(=O)NC(=O)/C(=C\c3cc(C)n(-c4ccc(C(=O)O)cc4)c3C)C2=O)cc1	none (no result: PERK inh)
CCCCn1c(O)c(C(CC)=Nc2ccc(C(=O)O)cc2)c(=O)[nH]c1=O	eIF4H FP inh 62
CC(C)N1C(=O)CC2(CC[N+](C)(CCOC(=O)C(O)(c3ccccc3)c3ccccc3)CC2)C1=O (centres undefined)	eIF4H FP inh 1.2, PABP FP inh 61
Cc1cc(O)c2c(c1)OC(C)(C)C1=C2CC(C)CC1 (centres undefined)	none (no result: PERK inh)
CCOC(=O)c1c(/N=C/c2c(O)n(-c3ccc(F)cc3)c(=S)[nH]c2=O)sc2c1CCCC2	none
CC(C)c1ccc(N2C(=O)NC(=O)/C(=C/c3cnc(-c4ccccc4)nc3)C2=O)cc1	PABP FP inh active
CC(C)(C)n1nnnc1C(CCc1ccccc1)N1CCC2(CC1)C(=O)NCN2c1ccccc1 (centres undefined)	none (no result: eIF4H FP inh, PERK inh, GRK2 inh, PABP FP inh)
O=C(NP(=O)(N1CC1)N1CC1)c1cc(I)ccc1I	none (no result: eIF4H FP inh, PERK inh, GRK2 inh, PABP FP inh)
CCC(C)n1c(O)c(C=Nc2cccc(C(F)(F)F)c2)c(=O)[nH]c1=S (centres undefined)	eIF4H FP inh 60, PABP FP inh active
CCN(CC)S(=O)(=O)c1ccc(N=Cc2c(O)n(-c3ccccc3)c(=O)[nH]c2=O)cc1	eIF4H FP inh inconclusive, PABP FP inh inconclusive
CCN(CC)CCOC(=O)C(O)(c1ccccc1)c1ccccc1	none
COc1ccc2c(c1)C1(C(=O)O)CC=CCC1(C(=O)O)C2 (centres undefined)	none (no result: eIF4H FP inh, PERK inh, GRK2 inh, PABP FP inh)
CCOC(=O)c1c(/N=C/c2c(O)n(-c3ccccc3F)c(=S)[nH]c2=O)sc2c1CCCC2	GRK2 inh 54 | GRK2 inh confirm inactive | Aptamer quench SP inactive
c1cncc(C2Nc3cccc4cccc(c34)N2)c1	eIF4H FP inh 92, PABP FP inh 60
C[C@H]1CC[C@H]2NCCN[C@H]2C1	PERK inh 3.1
COc1ccc(N2C(=O)CC(=O)NC2=O)cc1	eIF4H FP inh inconclusive, PABP FP inh 48
Cc1cc(/C=C2\C(=O)NC(=O)N(Cc3ccccc3)C2=O)c(C)n1-c1ccc(Cl)c(C(=O)O)c1	eIF4H FP inh inconclusive, GRK2 inh 100

Compound activity from PubChem BioAssay.
